Only some compounds are listed: those with a hit (about 0.51% of all), similar ones and a draw of the others.
E coli growth-1 – bacterial growth inhibition, counter-screen for AddAB inhibitors; AID 449728; inhibition, % at 11.9 µM; 0.27% of 330,000 active; E. coli V3065 growth, OD600 absorbance, 18 h;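 active means inhibition above the campaign's mean inhibition across all tested compounds plus 3 SD, cut at about 9.9% in these data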;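 further: uninfected addAB+ strain grown without phage in ampicillin broth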
Tat export inh – E. coli Tat transport inhibition. inhibition, % at 10 µM. E. coli MC4100 TorA-mCherry Tat export, fluorescence. 0.036% of 340,000 active;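 active means mean replicate inhibition at least 50% and at least half of replicates individually reaching 50%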;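 further: exported cargo escapes ClpAP degradation while cytoplasmic cargo is degraded and loses fluorescence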
phage Ecoli inh – E. coli growth loss with phage present | growth absorbance | inhibition, % at 11.9 µM | 0.26% of 360,000 active; in the data active means inhibition above about 11%
E coli growth-2 – E. coli growth inhibition; Escherichia coli growth, OD600, 23 h; hits give low values; OD600 absorbance (concentration not given with the values); 0.21% of 330,000 active;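 active means OD600 absorbance below the run mean of sample wells minus 3.6 SD, in any replicate, cut at about 0.56 in these data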
AddAB inh – less growth of phage-infected E. coli with AddAB. 0.29% of 330,000 active. AID 435030. E. coli expressing H. pylori AddAB, absorbance growth. inhibition, % at 11.9 µM; in the data active means inhibition above about 12%
AddAB confirm – confirmation screen: growth loss of phage-infected E. coli expressing H. pylori AddAB | shares compounds with AddAB inh | E. coli V3065 expressing H. pylori AddAB, T4 phage, OD; T4 phage with gene 2 nonsense mutations | inhibition, % at 11.9 µM | 64% of 880 active;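 active means mean inhibition above a set limit taken from the earlier primary screen, cut at about 13% in these data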;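 further: higher means less bacterial growth since AddAB block lets phage replicate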
RecBCD counter – counter-screen: growth loss of RecBCD+ E. coli with mutant T4 phage | shares compounds with AddAB inh | E. coli V66 + mutant T4 phage, OD growth | inhibition, % at 11.9 µM | 73% of 880 active | AID 488955;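 active means mean inhibition above the mean of solvent-only control wells plus 3 SD, cut at about 4% in these data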;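 further: optical density read after an 18 h incubation at 37 °C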
bact viab count – counter-screen: bacterial growth inhibition. 35% of 880 active. bacterial viability, absorbance (AddAB counterscreen). inhibition, % at 11.9 µM. shares compounds with AddAB inh; in the data active means inhibition above about 25%
RecBCD conf – confirmation: growth loss of phage-infected RecBCD+ E. coli (RecBCD inhibitor screen); E. coli V66 + T4 2- phage, growth OD; AID 651982; inhibition, % at 11.9 µM; shares compounds with phage Ecoli inh; 45% of 890 active;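 active means mean inhibition over triplicates exceeding the hit threshold derived in the original primary screen, cut at about 11% in these data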
Ecoli viability – inhibits E. coli viability, flagging RecBCD hits as nonselective | shares compounds with phage Ecoli inh | absorbance (OD) growth | inhibition, % at 11.9 µM | 29% of 890 active | AID 651983; in the data active means inhibition above about 20%;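 further: E. coli strain V66 grown with compound alone and no phage infection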
AddAB phage OD – growth loss of phage-infected AddAB E. coli, RecBCD counter-screen; shares compounds with phage Ecoli inh; E. coli expressing H. pylori AddAB + T4 phage, OD growth; gene 2 mutant T4, recBCD-deleted host; inhibition, % at 11.9 µM; 45% of 890 active; AID 651984;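 active means mean inhibition above the solvent-only control wells' mean plus 3 SD, cut at about 22% in these data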;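 further: higher means less bacterial growth from phage killing when AddAB is blocked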
Numbers stand for hits; n = inactive; x = no result given.

SMILES | E coli growth-1 | Tat export inh | phage Ecoli inh | E coli growth-2 | AddAB inh | AddAB confirm | RecBCD counter | bact viab count | RecBCD conf | Ecoli viability | AddAB phage OD
COc1ccc(NC(=O)CON=C2CCCc3nonc32)cc1 | x | x | x | n | x | x | x | x | x | x | x
Brc1ccccc1C=NNc1ccccn1 | x | x | x | n | x | x | x | x | x | x | x
CCn1nc(C(=O)O)c(=O)c2cc3c(cc21)OCO3 | 97.8 | n | 53.3 | 0.058 | 96.2 | 98.6 | 97.8 | 101.2 | 90.2 | 98.6 | 98.6
CCOc1ccc(NC(=O)Cn2cc(C(=O)c3ccco3)c3ccccc32)cc1 | 13.5 | n | 12.2 | n | 12.7 | n | 9.7 | n | n | n | n
Oc1cccc(C(Nc2nccs2)c2ccc3cccnc3c2O)c1 (stereo not given) | 16.0 | n | 15.6 | n | 18.3 | 19.2 | 17.0 | n | n | n | n
C=CC1=C(C(=O)O)N2C(=O)[C@@H](NC(=O)/C(=N\O)c3csc(N)n3)[C@H]2SC1 (stereo in doubt) | 99.0 | n | 99.1 | x | 98.6 | 102.9 | 101.3 | 102.7 | 104.5 | 106.0 | 105.2
CCOc1cccc(C=NNC(=O)C(=O)Nc2cccc(C(F)(F)F)c2)c1O | x | x | 18 | x | x | x | x | x | 11 | n | n
CC(C)N1CCc2c(sc(NC(=O)c3ccc([N+](=O)[O-])o3)c2C(N)=O)C1 | 100 | n | 34 | x | 100 | 102 | 48 | 103 | 38 | 62 | 103
Cc1ccc(C(=O)NCCN2C3=NCC(Cc4ccccc4)N3CC2Cc2ccc(O)cc2)cc1Br (stereo not given) | x | x | x | n | x | x | x | x | x | x | x
CCOC(=O)C1=C(O)C(=Cc2ccc(CNC(=O)C(=O)Nc3ccccc3)o2)N=C1C | x | x | x | n | x | x | x | x | x | x | x
O=C1c2ccccc2C(=O)c2[nH]c(=O)[nH]c21 | 10 | n | 16 | 0.41 | 15 | 17 | 17 | n | 15 | n | 29
Cc1cc(C)nc(Nc2cccc(C(F)(F)F)c2)n1 | n | n | n | n | n | x | x | x | x | x | x
O=C(/C=C/c1ccc([N+](=O)[O-])cc1)c1ccccc(=O)c1O | x | n | 16 | x | x | x | x | x | n | n | n
Cc1ccc(-c2nc3c(Cl)cc(Cl)cc3c(=O)n2O)cc1 | 15 | n | 12 | n | 12 | 16 | 14 | n | n | n | n
CC(C)C(=O)NC(c1ccco1)c1ccc2cccnc2c1O (stereo not given) | 15.4 | n | 21.1 | x | 16.1 | n | 14.7 | n | n | n | n
C[C@@]12CCC=CC1C(c1ccc3ccccc3c1C=Cc1ccccc1)N(Cc1ccccc1)C2=O (stereo not given in full) | x | x | x | n | x | x | x | x | x | x | x
CCCNC(=O)c1ccc2c(=O)c(O)c(-c3ccc(C)cc3)[nH]c2c1 | 24.9 | n | 21.1 | x | 22.6 | 19.6 | 16.5 | n | n | n | 23.5
Cc1nonc1C(=O)NN=Cc1cc2c(cc1Br)OCO2 | x | x | x | n | x | x | x | x | x | x | x
O=C(Nc1ccccc1SC(=O)c1ccccc1)c1ccccc1 | x | x | n | x | x | x | x | x | x | x | x
C[n+]1c(-c2ccc(C=NNC(=O)c3ccc(C(=O)NN=Cc4ccc(-c5cn6ccccc6[n+]5C)cc4)cc3)cc2)cn2ccccc21 | x | 50 | 57 | x | x | x | x | x | 78 | 76 | 80
C#CCOCCOCCOCCNc1nc(N2CCN(C(=O)C(CCCCN)n3cc(C(N)CC(N)=O)nn3)CC2)nc(N2CCN(C(=O)C(CC(N)=O)n3cc(C(N)C(C)CC)nn3)CC2)n1 (stereo not given) | x | x | x | n | x | x | x | x | x | x | x
CCC(C)(C(=O)NC1CCCCC1)N(Cc1cccs1)C(=O)c1ccc(=O)[nH]c1 (stereo not given) | n | n | 11.9 | n | n | x | x | x | n | n | n
COc1ccc(/C=C2\SC(=S)N(CCCC(=O)NNC(=O)c3ccccc3O)C2=O)cc1 | n | n | n | x | n | x | x | x | x | x | x
O=C(O)c1cccc(NC(=S)N/N=C/c2ccccn2)c1 | 16.5 | n | 23.1 | x | 17.3 | 19.4 | 17.0 | n | 11.4 | n | n
CCCCC(=O)NC(c1ccccc1)c1ccc2cccnc2c1O (stereo not given) | 31.5 | n | 24.3 | x | 25.9 | 27.2 | 24.8 | n | 11.8 | n | 29.2
SMILES | E coli growth-1 | Tat export inh | phage Ecoli inh | E coli growth-2 | AddAB inh | AddAB confirm | RecBCD counter | bact viab count | RecBCD conf | Ecoli viability | AddAB phage OD
COc1cccc(NC(=O)CN(C)C(=O)CC2CCCCC2)c1 | x | n | n | n | x | x | x | x | x | x | x
CCCCCCCN1CC=CC(c2ccc(OC)cc2)N(Cc2ccc(F)cc2)C(=O)C1Cc1ccccc1 (stereo not given) | x | x | x | n | x | x | x | x | x | x | x
CN1CCN(C(c2ccccc2)c2ccccc2)CC1 | n | n | n | n | n | x | x | x | x | x | x
CC(NC(=O)c1nc[nH]c1C(=O)N(C)Cc1ccccc1)c1ccccc1 (stereo not given) | x | x | x | n | x | x | x | x | x | x | x
CCC(C)C(N)c1cn(C(CC(N)=O)C(=O)N2CCNCC2)nn1 (stereo not given) | x | x | x | n | x | x | x | x | x | x | x
OC(CNCC1CCCO1)Cn1c2ccccc2c2ccccc21 (stereo not given) | n | n | n | n | n | x | x | x | x | x | x
Cc1cccc(NC(=O)NNC(=O)c2cc3ccccc3cc2O)c1C | 12 | n | 12 | x | 13 | n | 12 | n | n | n | n
O=C(OCc1nnc(-c2ccccc2)o1)c1ccc([N+](=O)[O-])o1 | n | n | n | n | n | x | x | x | x | x | x
CCCCC(=O)NC(c1cccs1)c1cc(Cl)c2cccnc2c1O (stereo not given) | 18 | n | 17 | n | 16 | 21 | 17 | n | n | n | n
CCOc1ccc(CNc2ccc3c(c2)nc(C)n3C)cc1 | n | n | n | n | n | x | x | x | x | x | x
COc1ccc(C=NNc2nnc(C)n2N)cc1OC | x | x | x | n | x | x | x | x | x | x | x
COc1ccc(/C=N\NC(=O)c2cc(O)c(O)c(O)c2)cc1COc1ccc(C(=O)OCC(C)C)cc1 | 10 | n | 12 | x | 15 | n | 8.8 | n | n | n | n
CC(=O)NC(c1ccc(C(C)C)cc1)c1ccc2cccnc2c1O (stereo not given) | 24.1 | n | 23.3 | x | 19.7 | 14.6 | 17.4 | n | 13.3 | n | n
Cc1cccc(NC(=O)COC(=O)CN2CCCCCC2=O)c1C | n | n | 10.9 | n | n | x | x | x | n | n | n
N#C/C(=C\c1ccc(Sc2ccccc2)o1)c1nc2ccccc2[nH]1 | n | n | n | n | n | x | x | x | x | x | x

Screening data: PubChem BioAssay, several laboratories
